± gives the standard deviation.
Test system: MILI (PIWIL2) piRISC loaded with piRNA #1 (26 nt)
Assay: pre-steady-state target cleavage rate (min^-1); guide: piRNA #1 5'p-UGAGGUAGUAGGUUGUAUAGUAUCCA; MIWI and MILI are mouse PIWI proteins and EfPiwi is from a freshwater sponge; tags in brackets are library labels; higher = faster piRNA-guided slicing of the target
Conditions: auxiliary factor: 500 nM mouse GTSF1
How it was run: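 Cleave-'n-Seq measured uncleaved targets by sequencing after a transcribed, DNA-blocked target RNA library […] was mixed with 1 nM active affinity-purified piRISC holding one synthetic guide, with or without 500 nM GTSF1 partner protein, at 33 °C in HEPES–potassium acetate buffer for 0–8 or 0–960 min. Counts were normalised to depth and to weakly complementary targets, three trials were pooled, and k3 was capped at 0.0001 min^-1. A burst-and-steady-state fit gave the pre-steady-state cleavage rate.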
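Further: 1 nM active piRISC with 0.1 nM target library at 33 °C single turnover.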

Sequence | pre-steady-state target cleavage rate
GGAGACCUUACUAUUCAACCUACUACCUGA | 0.0942 ± 0.014
GGAGACCUAUGUUUACAACCUACUACCUCA | 0.0117 ± 0.0031
GGAGACCUAUGAUAUCAAGGAACUACCUCA | < 0.0001
GGAGACCUAUGAUAACAACCUACUACCUCCA | 0.00565 ± 0.0022
GGAGAGGAUUCUAUAGAACCUACUACCUCA | 0.157 ± 0.011
GGAGACCUAUGUAUACAAGCUACUACCUGA | 0.0868 ± 0.015
GGAGACCUUACUAUAUAACCUACUACCUCA | 0.124 ± 0.0081
GGAGACCUAUGAUUACAAGCUACUUCCUCA | 0.0143 ± 0.0037
GGAGACCUAUGAAUACAACUUACUACCUCA | 0.00939 ± 0.003
GGAGACCUAUGUAUACCACCUACUACCUCA | 0.0404 ± 0.0088
GGAGACCUAUCUAUACAACCUACAACGUCA | 0.0102 ± 0.004
GGAGACCUAACAAUACAACCUACAACCUCA | 0.0691 ± 0.019
GGAGACCUUACUAUACUACCUACUAGCUCA | 0.142 ± 0.016
GGAGACCUAUCUAUACAACCUACUUCGUCA | 0.0271 ± 0.0057
GGAGACCUAUGAAUACAACCUACUAACCUCA | 0.0105 ± 0.0027
GGAGACCUAUCUAUACUACCUACUUCCUCA | 0.0634 ± 0.01
GGAGACCUAUGUAAACUACCUACUACCUCA | 0.00288 ± 0.0026
GGAGACCAUACUUUACAACCUUCUACCUCA | 0.0105 ± 0.0033
GGAGACCUAUCUAUACAACCUACUGACCUCA | 0.066 ± 0.012
GGAGACCUAUGAUUACAACCUACUACCUGCA | 0.00769 ± 0.0026

Sequence | pre-steady-state target cleavage rate
GGAGACCUAACUAUUCAACCUACUUCCUCA | 0.0529 ± 0.018
GGAGACCUAUGAAUACAACGUACUAGCUCA | 0.0036 ± 0.0035
GGAGACCUUACUAUACAAGCUAGUACCUCA | 0.138 ± 0.02
GGAGACCUUUCUAUACAACCUACUAGCUCA | 0.0622 ± 0.013
GGAGACCUUACUAUACAACCUAGAUCCUCA | 0.00967 ± 0.0031
GGAGACCUAUGAUAAUCAACCUACUACCUCA | 0.00294 ± 0.0029
GGAGACCUAACUAAACAACCUACUAGCUCA | 0.0613 ± 0.018
GGAGACCUAUGUAUACAAGCAACUACCUCA | 0.0055 ± 0.0022
GGAGACCUAUCUAUACAACCUAUCUACCUCA | 0.0483 ± 0.0065
GGAGAGGAAACUAUACUACCUACUACCUCA | 0.239 ± 0.025
GGAGACCUAUGUAUACAACGUACUACCUGA | 0.00357 ± 0.0021
GGAGACCUAUCUUUACAAGCUACUACCUCA | 0.122 ± 0.01
GGAGACCUAUGUAUACAAGCUACUACCACA | 0.177 ± 0.017
GGAGACCUAUGUAUACAUCCUACAACCUCA | 0.114 ± 0.014
GGAGACCUAUGUAUACUACCUACUACGUCA | 0.0155 ± 0.0032
GGAGACCUAUGAUUACAACCUAUUACCUCA | 0.00348 ± 0.0024
GGAGACCUAUGAUAAGCAACCUACUACCUCA | 0.00516 ± 0.0031
GGAGACCUAUGAUUGCAACCUACUACCUCA | 0.00532 ± 0.003
GGAGACGAUACUAAACAACCUACUACCACA | 0.214 ± 0.019
GGAGACCUAUGAUUACGACCUACUACCUCA | 0.00341 ± 0.003
